From PubChem BioAssay (NCATS)
Records with an inconclusive call do not appear. Entries that show only a call come without a potency. Values without a mark were called inactive. Activity calls are given as the source filed them. Calls follow the shape of the dose curve; as a rule, active = well fitted inhibition curve with a large enough effect; inconclusive = small, poorly fitted or top-dose-only effect; inactive = flat fitted curve, though single readings scatter.

How the values were obtained:
Assay in all cases: qHTS profiling for inhibitors of Plasmodium falciparum proliferation (AID 504749); also: nearly all actives have a fitted effect of over 60% in size
Conditions in all cases: P. falciparum in erythrocytes, SYBR Green DNA, 72 h; series mostly up to 28.7 µM
CP329 = system: CP329
Outline: (§1)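 Three-day growth assay of blood-stage parasites in erythrocytes (0.3% parasitemia, 2.5% hematocrit) at 37 C, 5% CO2, quantified by SYBR Green DNA staining after overnight detergent lysis.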

CP335 = system: CP335
Outline: as §1

DFO2036 = system: DFO2036
Outline: as §1

DIV14 = system: DIV14
Outline: as §1

DIV17 = system: DIV17
Outline: as §1

DIV30 = system: DIV30
Outline: as §1

Dd2 = system: Dd2
Outline: as §1

ECU = system: ECU
Outline: as §1

FAB9 = system: FAB9
Outline: as §1

GB4 = system: GB4
Outline: as §1

HB3 = system: HB3
Outline: as §1

ICS = system: ICS
Outline: as §1

JCK = system: JCK
Outline: as §1

N140 = system: N140
Outline: as §1

P93_24 = system: P93_24
Outline: as §1

P94_40 = system: P94_40
Outline: as §1

PAD = system: PAD
Outline: as §1

PC15 = system: PC15
Outline: as §1

PC26 = system: PC26
Outline: as §1

PC49 = system: PC49
Outline: as §1
Potency is read from the fitted curve at half-maximal effect.

COP(=S)(OC)Oc1ccc(S(=O)(=O)N(C)C)cc1
Potency (CP329): inactive | Potency (CP335): inactive | Potency (DFO2036): inactive | Potency (DIV14): inactive | Potency (DIV17): inactive | Potency (DIV30): inactive | Potency (Dd2): inactive | Potency (ECU): inactive | Potency (FAB9): inactive | Potency (GB4): inactive | Potency (HB3): inactive | Potency (ICS): inactive | Potency (JCK): inactive | Potency (N140): inactive | Potency (P93_24): inactive | Potency (P94_40): inactive | Potency (PAD): inactive | Potency (PC15): inactive | Potency (PC26): inactive | Potency (PC49): inactive

CC(C)=CC1C(C(=O)OCN2C(=O)C3=C(CCCC3)C2=O)C1(C)C (stereo not drawn)
Potency (CP329): inactive | Potency (CP335): inactive | Potency (DFO2036): inactive | Potency (DIV14): inactive | Potency (DIV17): inactive | Potency (DIV30): inactive | Potency (Dd2): inactive | Potency (ECU): inactive | Potency (FAB9): inactive | Potency (GB4): inactive | Potency (HB3): inactive | Potency (ICS): inactive | Potency (JCK): inactive | Potency (N140): inactive | Potency (P93_24): inactive | Potency (P94_40): inactive | Potency (PAD): inactive | Potency (PC15): inactive | Potency (PC26): inactive | Potency (PC49): inactive

CNC(C)(C)Cc1ccccc1
Potency (CP329): inactive | Potency (CP335): inactive | Potency (DFO2036): inactive | Potency (DIV14): inactive | Potency (DIV17): inactive | Potency (DIV30): inactive | Potency (Dd2): inactive | Potency (ECU): inactive | Potency (FAB9): inactive | Potency (GB4): inactive | Potency (HB3): inactive | Potency (ICS): inactive | Potency (JCK): inactive | Potency (N140): inactive | Potency (P93_24): inactive | Potency (P94_40): inactive | Potency (PAD): inactive | Potency (PC15): inactive | Potency (PC26): inactive | Potency (PC49): inactive

O=C1OC(c2ccc(O)c(S(=O)(=O)O)c2)(c2ccc(O)c(S(=O)(=O)O)c2)c2c(Br)c(Br)c(Br)c(Br)c21
Potency (CP329): inactive | Potency (CP335): inactive | Potency (DFO2036): inactive | Potency (DIV14): inactive | Potency (DIV17): inactive | Potency (DIV30): inactive | Potency (Dd2): inactive | Potency (ECU): inactive | Potency (FAB9): inactive | Potency (GB4): inactive | Potency (HB3): inactive | Potency (ICS): inactive | Potency (JCK): inactive | Potency (N140): inactive | Potency (P93_24): inactive | Potency (P94_40): inactive | Potency (PAD): inactive | Potency (PC15): inactive | Potency (PC26): inactive | Potency (PC49): inactive

C=C(C)[C@H]1CN[C@H](C(=O)O)[C@H]1CC(=O)O
Potency (CP329): inactive | Potency (DFO2036): inactive | Potency (DIV14): inactive | Potency (DIV17): inactive | Potency (DIV30): inactive | Potency (Dd2): inactive | Potency (ECU): inactive | Potency (FAB9): inactive | Potency (GB4): inactive | Potency (HB3): inactive | Potency (ICS): inactive | Potency (JCK): inactive | Potency (N140): inactive | Potency (PAD): inactive | Potency (PC15): inactive | Potency (PC26): inactive | Potency (PC49): inactive

CCCCCCCCCC(=O)O[C@H]1CC[C@H]2[C@@H]3CCC4=CC(=O)CC[C@@H]4[C@H]3CC[C@]12C
Potency (CP329): inactive | Potency (CP335): inactive | Potency (DFO2036): inactive | Potency (DIV14): inactive | Potency (DIV17): inactive | Potency (DIV30): inactive | Potency (ECU): inactive | Potency (FAB9): inactive | Potency (GB4): inactive | Potency (HB3): inactive | Potency (JCK): inactive | Potency (N140): inactive | Potency (P93_24): inactive | Potency (P94_40): inactive | Potency (PAD): inactive | Potency (PC15): inactive | Potency (PC26): inactive | Potency (PC49): inactive

CN1CCC(O)(c2ccc(F)cc2)C(C(=O)c2ccc(F)cc2)C1 (stereo not drawn)
Potency (CP329): inactive | Potency (CP335): inactive | Potency (DFO2036): inactive | Potency (DIV14): inactive | Potency (DIV17): inactive | Potency (DIV30): inactive | Potency (Dd2): inactive | Potency (ECU): inactive | Potency (FAB9): inactive | Potency (GB4): inactive | Potency (HB3): inactive | Potency (ICS): inactive | Potency (JCK): inactive | Potency (N140): inactive | Potency (P94_40): inactive | Potency (PAD): inactive | Potency (PC15): inactive | Potency (PC26): inactive | Potency (PC49): inactive

O=C1CN=C(c2ccccc2)c2cc([N+](=O)[O-])ccc2N1
Potency (CP329): inactive | Potency (CP335): inactive | Potency (DFO2036): inactive | Potency (DIV17): inactive | Potency (DIV30): inactive | Potency (Dd2): inactive | Potency (ECU): inactive | Potency (FAB9): inactive | Potency (GB4): inactive | Potency (HB3): inactive | Potency (ICS): inactive | Potency (JCK): inactive | Potency (N140): inactive | Potency (P93_24): inactive | Potency (P94_40): inactive | Potency (PAD): inactive | Potency (PC15): inactive | Potency (PC26): inactive | Potency (PC49): inactive

CC(C)(C)NCC(O)c1cc(Cl)c(N)c(C(F)(F)F)c1 (stereo not drawn)
Potency (CP329): inactive | Potency (DFO2036): 5.01 µM (active) | Potency (DIV14): 6.01 µM (active) | Potency (DIV17): 7.57 µM (active) | Potency (Dd2): 12.6 µM (active) | Potency (ECU): 5.01 µM (active) | Potency (FAB9): inactive | Potency (GB4): 12 µM (active) | Potency (ICS): 4.47 µM (active) | Potency (JCK): 11.2 µM (active) | Potency (N140): 2.82 µM (active) | Potency (P93_24): 3.55 µM (active) | Potency (PAD): 12.6 µM (active) | Potency (PC15): 11.2 µM (active) | Potency (PC49): 11.2 µM (active)

C[C@]12CCC(=O)C=C1CC[C@@H]1[C@@H]2CC[C@]2(C)C(=O)CC[C@@H]12
Potency (CP329): inactive | Potency (CP335): inactive | Potency (DFO2036): inactive | Potency (DIV14): inactive | Potency (DIV30): inactive | Potency (Dd2): inactive | Potency (FAB9): inactive | Potency (GB4): inactive | Potency (HB3): inactive | Potency (ICS): inactive | Potency (JCK): inactive | Potency (N140): inactive | Potency (P93_24): inactive | Potency (P94_40): inactive | Potency (PC15): inactive | Potency (PC26): inactive | Potency (PC49): inactive

O=C1c2ccccc2C(=O)c2ccccc21
Potency (CP329): inactive | Potency (DFO2036): inactive | Potency (HB3): 11.2 µM (active) | Potency (ICS): 3.55 µM (active) | Potency (JCK): inactive | Potency (P94_40): inactive | Potency (PC49): inactive

O=P1(N(CCCl)CCCl)NCCCO1 (stereo not drawn)
Potency (CP329): inactive | Potency (CP335): inactive | Potency (DFO2036): inactive | Potency (DIV14): inactive | Potency (DIV17): inactive | Potency (DIV30): inactive | Potency (Dd2): inactive | Potency (ECU): inactive | Potency (FAB9): inactive | Potency (GB4): inactive | Potency (HB3): inactive | Potency (ICS): inactive | Potency (JCK): inactive | Potency (N140): inactive | Potency (P93_24): inactive | Potency (P94_40): inactive | Potency (PAD): inactive | Potency (PC15): inactive | Potency (PC26): inactive | Potency (PC49): inactive

Cc1nnc2n1-c1ccc(Cl)cc1C(c1ccccc1)=NC2
Potency (CP329): inactive | Potency (DFO2036): inactive | Potency (DIV14): inactive | Potency (DIV17): inactive | Potency (Dd2): inactive | Potency (ECU): inactive | Potency (FAB9): inactive | Potency (GB4): inactive | Potency (HB3): inactive | Potency (ICS): 8.91 µM (active) | Potency (N140): inactive | Potency (P93_24): inactive | Potency (PAD): inactive | Potency (PC15): inactive | Potency (PC26): inactive | Potency (PC49): inactive

NNc1ccccc1
Potency (CP329): inactive | Potency (CP335): inactive | Potency (DFO2036): inactive | Potency (DIV14): inactive | Potency (DIV17): inactive | Potency (DIV30): inactive | Potency (Dd2): inactive | Potency (ECU): inactive | Potency (FAB9): inactive | Potency (GB4): inactive | Potency (HB3): inactive | Potency (ICS): inactive | Potency (JCK): inactive | Potency (N140): inactive | Potency (P93_24): inactive | Potency (P94_40): inactive | Potency (PAD): inactive | Potency (PC15): inactive | Potency (PC26): inactive | Potency (PC49): inactive
